# Measured values taken from PubChem BioAssay AID2540 (Sanford-Burnham Center for Chemical Genomics, 2010).
# Screen size: about 330,000 compounds; about 4,100 (1.2%) were called active. No stated cut-off is given here; in the data, active means inhibition above about 50%; inactive means the rest. Shown is part of a subset that was picked to be rich in actives.
# Molecular target: Sentrin-specific protease 8 (Homo sapiens) (UniProt Q96LD8)
# Assay: SENP8 protease inhibitors, primary screen, biochemical, luminescence (AID 2540)
# Settings: purified SENP8, Z-RLRGG-aminoluciferin cleavage, at 10 µM, active compounds read high
# Sequence of Sentrin-specific protease 8 (Homo sapiens) (Q96LD8 whole entry, looked up): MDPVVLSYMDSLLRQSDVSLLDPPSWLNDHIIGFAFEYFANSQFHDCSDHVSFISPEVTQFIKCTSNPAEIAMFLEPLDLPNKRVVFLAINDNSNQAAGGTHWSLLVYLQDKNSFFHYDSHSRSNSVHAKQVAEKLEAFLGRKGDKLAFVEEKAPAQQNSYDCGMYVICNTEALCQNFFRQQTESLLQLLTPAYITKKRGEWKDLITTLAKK
row,SMILES,inhibition
1,COc1cccc(C(=O)Nc2nnc(S(=O)(=O)N3CCCCC3)s2)c1,-11% (inactive)
2,O=C(c1ccncc1)c1ccc([N+](=O)[O-])cc1,-5.02% (inactive)
3,COc1ccc(C(=O)Nc2ccc(C3(C#N)CCCC3)cc2)cc1OC,92.8% (active)
4,CC(C)NC(=S)NN=C1CCCCCCCCCCC1,-4.77% (inactive)
5,CN(C)c1ccc(/C=C/C(=O)c2ccc(O)cc2)cc1[N+](=O)[O-],-28.3% (inactive)
6,Cc1ccc(C)c(NC(=O)NNC(=O)c2ccc3ccccc3c2O)c1,-2.4% (inactive)
7,CC(C)(C)SCCNC(=O)c1cccc([N+](=O)[O-])c1,-0.846% (inactive)
8,CN(Cc1c(F)cccc1Cl)C(=O)CNC(=O)c1ccc2c(c1)OCO2,-2.64% (inactive)
9,COc1cc(SC)ccc1C(=O)Nc1cc(C)ccn1,39% (inactive)
10,O=C(COc1ccccc1Cl)Nc1ccc(C(=O)c2ccc(C(=O)O)cc2)cc1,2.39% (inactive)
11,CC1(C)C2CC=C(/C=N/NC(=O)c3ccc(Cl)cc3)C1C2 (configuration not stated),-0.62% (inactive)
12,O=C(CN1CCN(c2ccc(Cl)cc2)CC1)NCc1cccs1,-8.2% (inactive)
13,Cc1ccc(NC(=O)c2cc(-c3ccccc3O)n[nH]2)cc1C,-13.8% (inactive)
14,CCN1CCCC1CNC(=O)Cn1cnc2ccc(S(=O)(=O)N3CCC(C)CC3)cc2c1=O (configuration not stated),3.55% (inactive)
15,O=[N+]([O-])c1cc(S(=O)(=O)NCCc2ccccn2)ccc1Cl,-1.07% (inactive)
16,COc1ccc2oc(-c3cccc(NC(=O)CSc4ccc(Cl)cc4)c3)nc2c1,-5.16% (inactive)
17,CC(C(=O)N1CCOCC1)N1c2cccc3cccc(c23)S1(=O)=O (configuration not stated),3.41% (inactive)
18,O=c1c(-c2ccccc2)cnc2n1CCS2,6.64% (inactive)
19,CCc1ccc(-c2cc(C(=O)NCc3ccco3)c3ccccc3n2)s1,-4.94% (inactive)
20,CCC(CO)Oc1cc(NCc2ccccc2)c2ncn(C3CCCC3)c2c1 (configuration not stated),-0.274% (inactive)
21,CCOc1ccc(-n2c(SCC(N)=O)nnc2-c2ccco2)cc1,-1.84% (inactive)

row,SMILES,inhibition
1,CCC1(CC)NC(=O)N(Cc2nc3ccccc3s2)C1=O,-5% (inactive)
2,COc1ccc(CCNc2cc(N3CCN(C(=O)c4ccccc4OC)CC3)ccc2[N+](=O)[O-])cc1OC,-3.35% (inactive)
3,Cc1ccsc1C(=O)OCC(=O)c1cc(C)n(CC2CCCO2)c1C (configuration not stated),91.1% (active)
4,Cc1nc2nc(CSc3nc4ccccc4s3)cc(=O)n2[nH]1,-14.3% (inactive)
5,COc1ccc(CN2CCN(C(=O)c3cc(C4CC4)nn3-c3ccccc3)CC2)cc1F,-8.29% (inactive)
6,C/C(=N/OC(=O)c1cccc(C(F)(F)F)c1)c1cnccn1,-12.8% (inactive)
7,Oc1ccccc1-c1cc(-c2ccc(Cl)cc2)n[nH]1,89.8% (active)
8,CN(C)C(=O)c1ccc(NC(=O)COC(=O)c2cc3c(s2)CCCCC3)cc1,-5.57% (inactive)
9,NC1=NN(c2cccc(C(=O)O)c2)C(=O)C1,-5.54% (inactive)
10,CCOC(=O)c1sc(NC(=O)c2ccncc2)nc1C,88.2% (active)
11,Cc1ccn2cc(C(=O)NC3CCN(Cc4ccccc4)CC3)nc2c1,3.06% (inactive)
12,COc1cccc(C(=O)Nc2nc3ccc(S(C)(=O)=O)cc3s2)c1,82.5% (active)
13,CC(=O)Nc1cccc(-c2csc(Nc3cccc(C)n3)n2)c1,90.4% (active)
14,Clc1ccc(-n2nnnc2-c2cnc(-c3ccccn3)nc2-c2cccs2)cc1,-4.12% (inactive)
15,O=c1c(-c2ccccc2)coc2cc(O)ccc12,55% (active)
16,COc1ccccc1NC(=O)COC(=O)CNC(=O)C1CCCCC1,8.04% (inactive)
17,CC(C)n1cnc2c(NCc3ccccc3)cc(OCC3CCN(C)CC3)cc21,44.5% (inactive)
18,CCCn1c(CCNc2nc(-c3ccc(OC)cc3)cs2)nc2ccccc21,1.24% (inactive)
19,O=C(Nc1nnc(C2COc3ccccc3O2)o1)c1ccc(F)cc1 (configuration not stated),-17.2% (inactive)
20,O=C(CCNC(=O)c1ccccc1Cl)NCc1ccco1,-2.13% (inactive)
21,COc1ccccc1NC(=O)CCC(=O)OC(C)C(=O)c1ccccc1 (configuration not stated),-4.92% (inactive)

row,SMILES,inhibition
1,Cn1cccc1C(=O)OCC(=O)NCCc1ccccc1,-2.12% (inactive)
2,Fc1ccccc1-c1cc2cc3c(cc2cn1)OCO3,70.8% (active)
3,Cc1ccc(NS(=O)(=O)c2ccc(C(C)C)cc2)cc1S(=O)(=O)N1CCOCC1,-8.64% (inactive)
4,COC(=O)CSc1ncnc2c1cnn2-c1ccc(C)cc1C,6.59% (inactive)
5,Clc1ccc(COn2c(-c3ccc(Cl)cc3Cl)nc3ncccc32)cc1,1.77% (inactive)
6,C/C(=N\OCC(=O)Nc1ccc(Br)cc1)c1cccs1,-8.52% (inactive)
7,S=c1[nH]nc(-c2cc(-c3ccccc3)n[nH]2)n1/N=C/c1c2ccccc2cc2ccccc12,-9.93% (inactive)
8,CCC1(CC)Cc2ccccc2-c2nc(CCl)[nH]c(=O)c21,1.95% (inactive)
9,c1ccc(CCc2nc(-c3ccncc3)no2)cc1,-9.99% (inactive)
10,COc1cccc(-c2nc3cc(C)ccc3o2)c1,96.2% (active)
11,CC(C)[C@H](NC(=O)N1c2ccccc2NC(=O)[C@@H]1C(C)C)C(=O)N[C@H](C(=O)O)c1ccccc1,-11.1% (inactive)
12,O=[N+]([O-])c1ccc(C=Nc2ccc(Cl)cc2Cl)s1,59.6% (active)
13,O=S(=O)(NCC1CCCO1)c1cnc(Cl)c(Cl)c1 (configuration not stated),3.51% (inactive)
14,Cc1ccc(O)c(NC(=S)NC(=O)COc2ccc(Br)cc2)c1,-5.01% (inactive)
15,COc1cc(NC(=S)NCCSc2ccc(C)cc2)cc(OC)c1,-1.13% (inactive)
16,COCc1nnc(NC(=O)c2ccc3c(c2)OCO3)s1,0.871% (inactive)
17,CCOC(=O)/C(=C\c1ccc([N+](=O)[O-])cc1)C(=O)c1cc(C(C)=O)c(Nc2ccccc2)s1,6.19% (inactive)
18,CC1(C)CC(=O)C(C=NCCN2CCN(C(=S)Nc3cccc(Cl)c3)CC2)=C(O)C1,0.407% (inactive)
19,O=C(Nc1ccc(-c2csc(Nc3cccc(C(F)(F)F)c3)n2)cc1)c1cccc(C(F)(F)F)c1,2.09% (inactive)
20,CCN1CC=C2C(C#N)=C(N)C(C#N)(C#N)[C@H](c3ccoc3)[C@H]2C1,50.7% (active)
